This is an account of results in ChEMBL document CHEMBL4888484, “Replenishing the malaria drug discovery pipeline: Screening and hit evaluation of the MMV Hit Generation Library 1 (HGL1) against asexual blood stage Plasmodium falciparum ,using a nano luciferase reporter read-out” (2022).

Structures are written as SMILES. Among all 150,000 compounds or so, about 540 (0.36%) showed an effect of 50% or more. This is one part of a sample in which strong results are shown more often than they occur.

The assay relates to Plasmodium falciparum. The experiment in a line: Primary screen in NF54 nanoGlo assay, in single point, at 2uM, 72h; a lower Z score goes with more inhibition. The assay is classed as functional, Erythrocyte. The following applies: timepoint 72 hour.
As to `COc1ccc(-c2cn3c(n2)CCC3)cc1`, the “% Inhibition” value is -5% and the Z score is 0.43.
The like results for `Cn1nc(C2CCCC2)cc1NC(=O)c1ccc(OCC(=O)O)cc1` were, in that order, 1% and -0.23.
As to `Cc1ccc(S(=O)(=O)c2c(N)n(-c3ccc4c(c3)OCCO4)c3nc4ccccc4nc23)cc1`, the “% Inhibition” value turned out to be 6% and the Z score is recorded as -0.5.
`O=C(Nc1cccc(S(=O)(=O)NC2=NCCC2)c1)c1cc(Cl)c2c(c1)OCCCO2`: the “% Inhibition” value is -11% and the Z score is on record as 1.51.
The like results for `Cc1csc(NC(=O)c2cc(-c3ccccc3)on2)n1` were, in that order, -6% and 1.01.
The like results for `O=C(NCC1(c2ccccc2Cl)CCOCC1)N1CCOCC1` were, in that order, -4% and 0.54.
Taken in the same sequence, the figures for `COc1cc(OC)cc(C(=O)Nc2ccc3nc(N4CCC(C)CC4)cc(C)c3c2)c1` were 58% and -3.66.
Regarding `CON1CCC(C(=O)NC2c3ccccc3CCC2C)CC1` (stereo not drawn), the “% Inhibition” value is recorded as 0% and the Z score is -0.03.
Take `Cn1ncc2c1CCC[C@@H]2NCCc1ccccc1O`: the “% Inhibition” value is recorded as -5% and the Z score was determined as 0.59.
Taken in the same sequence, the figures for `COc1cc(Br)c(NC(=O)N(C)CC(C)C)cc1OC` were -13% and 1.89.
The like results for `Cc1ccc2c(c1)c(-c1ccccc1)c(-c1ccccc1)n2C[C@@H](O)CNCCCO` were, in that order, 1% and -0.17.
The like results for `CCn1ncc(C(CC(=O)c2ccccc2)CC(=O)c2ccccc2)c1C` were, in that order, -8% and 1.07.
As to `O=C(NCCCc1ccccc1)c1ccc(CN2C(=O)CCn3nccc32)cc1`, the “% Inhibition” value came out at 58% and the Z score is given as -2.28.
Taken in the same sequence, the figures for `COc1ccc(N2CCN(Cc3ccc(-c4ccccc4)cc3)CC2)cc1` were 5% and -1.
Taken in the same sequence, the figures for `Cn1ncc(Cl)c1C(=O)NCc1cccnc1Oc1ccc(F)c(F)c1` were -3% and 0.62.
Regarding `CCN(CC)Cc1cnc2c(C(=O)N(C)C3Cc4ccccc4C3)cnn2c1`, the “% Inhibition” value came to -6% and the Z score is 0.83.
For `COc1ccc(C2=CN(CC(=O)c3ccc(Cl)cc3)C3=CCCCCN23)cc1`, the “% Inhibition” value amounted to 37% and the Z score is on record as -3.83.
The like results for `NC(=O)c1n[nH]c2ccc(NC(=O)c3nn(-c4ccccc4)c(=O)c4ccccc34)cc12` were, in that order, -3% and 0.31.
Consider `COc1ccc(C(=O)OCC(=O)Nc2cc(C3CC3)nn2-c2ccccc2)c(O)c1`, for which the “% Inhibition” value is -7% and the Z score was 1.34.
Take `COc1ccc(-c2c[n+](-c3ccc(Cl)cc3)c3n2CCCCC3)cc1`: the “% Inhibition” value came out at 64% and the Z score is -6.22.
Taken in the same sequence, the figures for `CCc1nc2cc(N3CCC(C(=O)Nc4ccc5c(c4)OCO5)CC3)cnc2nc1CC` were 73% and -0.75.
As for `CCn1nccc1C=C(C)c1ncccn1`, the “% Inhibition” value is recorded as 1% and the Z score is given as -0.23.
On to `CCc1nnc(-c2[nH]c(C)c(S(=O)(=O)Nc3cccc(Cl)c3)c2C)o1`, for which the “% Inhibition” value is -5% and the Z score is listed as 0.66.
The like results for `COc1cc(C(=O)NCc2cccnc2)ccc1OCC(=O)Nc1cccc(C(F)(F)F)c1` were, in that order, 3% and -0.33.
The like results for `O=C(NC1CCc2[nH]cnc2C1)N[C@@H]1CCCc2ccccc21` (stereo partly drawn) were, in that order, 4% and -0.51.
Taken in the same sequence, the figures for `O=C(C[n+]1nc(-c2n[n+](CC(=O)c3ccccc3)c3n2CCCCC3)n2c1CCCCC2)c1ccccc1` were 6% and -1.08.
As for `c1ccc(-c2nc(C[n+]3ccc4c(c3)CCCC4)cs2)cc1`, the “% Inhibition” value is 63% and the Z score is reported as -6.15.
The like results for `COc1ccccc1C(=O)NC1=NN2C(=NC(c3ccc(Cl)cc3)=C[C@H]2c2ccccc2)N1` were, in that order, -8% and 0.83.
With `Cc1nc(C(=O)Nc2[nH]c(=O)ncc2F)c(-c2ccccc2)o1`, the “% Inhibition” value was determined as 80% and the Z score was -7.61.
The like results for `O=S(=O)(c1ccc(Cl)s1)N1CCc2nc(-c3ccc(Cl)cc3)ncc2C1` were, in that order, -11% and 1.78.
Turning to `CCC1CCC(C(=O)NCC(=O)N2CCn3cncc3C2)CC1` (stereo not drawn), the “% Inhibition” value is -22% and the Z score was 2.8.
With `NC(=NCCOc1ncc(Cl)cc1Cl)N1CCOCC1`, the “% Inhibition” value turned out to be -11% and the Z score is 1.79.
The like results for `Cc1ccc(S(=O)(=O)Nc2ccc(C)n(CC(=O)NCC(C)C)c2=O)cc1` were, in that order, -22% and 3.01.
Consider `CCCC1CCC(c2ccc(OC(=O)c3cccc(C(=O)OC)n3)cc2)CC1` (stereo not drawn), for which the “% Inhibition” value is -10% and the Z score was found to be 1.93.
As to `CNC(=O)c1cc(S(=O)(=O)N2CC=CC2)cn1C`, the “% Inhibition” value amounted to -4% and the Z score is reported as 0.78.
Turning to `Cc1cc(N(C)C)ccc1NC(=O)CCN1C(=O)c2ccccc2N2C(=O)CC[C@]12C`, the “% Inhibition” value is on record as 2% and the Z score is given as -0.43.
Consider `COc1ccc(NC(=O)C2(N(Cc3nc(-c4ccccc4)cs3)C(=O)Cn3nnc4ccccc43)CCCCC2)cc1`, for which the “% Inhibition” value was 55% and the Z score was -6.2.
On to `CCc1ccc(CN2CCC[C@H](c3ncc[nH]3)C2)nc1`, for which the “% Inhibition” value came out at 65% and the Z score was -9.74.
Taken in the same sequence, the figures for `OC[C@H]1CCN(c2ccnc3cc(Cl)ccc23)C[C@@H]1O` were -1% and 0.17.
Taken in the same sequence, the figures for `O=C(N[C@@H]1C[C@H]1C1CCCCC1)N1CCC(N2CCCCC2)C1` (stereo partly drawn) were -9% and 1.45.
`Oc1ccc2ncccc2c1[C@@H](Nc1ccccn1)c1cccc(Br)c1`: the “% Inhibition” value is 58% and the Z score was -12.1.
The like results for `COc1cc(C2N[C@H](C(=O)O)Cc3c2[nH]c2ccccc32)ccc1OCc1ccccc1` (stereo partly drawn) were, in that order, -3% and 0.42.
The like results for `CCC(C)C(NC(=O)C1CCC(C)CC1)C(=O)NC1CCN(Cc2ccccc2)CC1` (stereo not drawn) were, in that order, -3% and 0.32.
As to `COc1ccc(OC)c(CNc2cc[nH]n2)c1`, the “% Inhibition” value is on record as -5% and the Z score was found to be 0.8.
Consider `COC1(C)CCN(C(=O)c2ccon2)CC1`, for which the “% Inhibition” value is -4% and the Z score was found to be 0.52.
Taken in the same sequence, the figures for `CC1CCC(C(C)C)C(OC(=O)COC(=O)c2ccncc2)C1` (stereo not drawn) were -10% and 1.31.
As to `COc1cccc([C@H]2C[C@H](N(C)C(=O)CCCC(F)(F)F)C2)c1`, the “% Inhibition” value is 5% and the Z score came out at -0.72.
The like results for `Cn1ncc2c1CCCN(c1nccn3nc(C(F)(F)F)cc13)C2` were, in that order, -10% and 1.44.
The like results for `CCN(CC)C(=O)c1cnc2snc(C)c2c1N1CCC(C(=O)Nc2c(C)cc(C)cc2C)CC1` were, in that order, 54% and -10.3.
For `COC(=O)c1cn(CCc2cn3ccccc3n2)cc2c(O)nnc1-2`, the “% Inhibition” value worked out at -7% and the Z score was 0.84.
The like results for `c1ccc(CC2(c3nc(-c4cnccn4)no3)CCC2)cc1` were, in that order, 13% and -2.33.

Broadly, the % Inhibition is the relative decrease from the control value, in per cent.
